Assay [1] relates to Plasmodium falciparum Sir2 (PF13_0152, Sir2A). Put plainly: pfSir2 binders on small-molecule microarrays, primary screen, biochemical, small-molecule microarray, 635 nm fluorescence (AID 1098).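 Also: score merges spot fluorescence intensity with its signal-to-noise ratio.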 The following applies: small-molecule microarray binding, fluorescence 635 nm; higher = more signal.
A short description of assay [2]: small-molecule microarray binders of probe aDKK1, primary screen, biochemical, biotinylated probe, 635/667 nm fluorescence (AID 1099).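 Also: score merges 667nm spot fluorescence with signal to noise across triplicate slides.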 The following applies: higher = more signal.
Assay [3] is described as follows: small-molecule microarray binders of probe aCHRDL2, primary screen, biochemical, biotinylated probe, 635/667 nm fluorescence (AID 1100). The following applies: higher = more signal.
A short description of assay [4]: splicing luciferase reporter signal modulators, primary screen, spliceosome inhibition project, cell-based, HEK293, splice +/- reporter (AID 1101).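 Also: HEK293 cells carrying a splicing-competent luciferase reporter gene; test concentration not given here.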 The following applies: luminescence, 24 h, higher = more signal, called active from +8 up or from −8 down.
Assay [5] addresses Fibroblast growth factor 10 (Homo sapiens) (UniProt O15520). Nature of the assay: FGF10 binders on small-molecule microarrays, primary screen, biochemical, small-molecule microarray, 635 nm fluorescence (AID 1102). The following applies: FGF10 binding, fluorescence 635 nm, higher = more signal.
Assay [6] deals with glycogen synthase kinase-3 (GSK3A per assay name; protocol says GSK3B). Put plainly: GSK3 binders on small-molecule microarrays, primary screen, biochemical, small-molecule microarray, 635 nm fluorescence, GSK3A (AID 1103). Also: the record names both GSK3A and GSK3B. Conditions: small-molecule microarray binding, fluorescence 635 nm; higher = more signal.
For assay [7], the target named is Epidermal growth factor receptor (Homo sapiens) (UniProt P00533). Nature of the assay: EGFR binders on small-molecule microarrays, primary screen, biochemical, small-molecule microarray, 635 nm fluorescence (AID 1104).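 Also: score merges 667 nm emission intensity with spot signal to noise over triplicate slides.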 The following applies: EGFR binding, higher = more signal.
Assay [8] concerns the target Follistatin-related protein 3 (Homo sapiens) (UniProt O95633). Put plainly: FSTL3 binders on small-molecule microarrays, primary screen, biochemical, small-molecule microarray, 635 nm fluorescence (AID 1105).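 Also: score merges emission near 667 nm and signal to noise per printed spot across three slides.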 Conditions: FSTL3 binding, higher = more signal.
For assay [9], the target named is Dickkopf-related protein 1 (Homo sapiens) (UniProt O94907). Put plainly: DKK1 binders on small-molecule microarrays, primary screen, biochemical, small-molecule microarray, 635 nm fluorescence scan (AID 1106).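 Also: score merges emission near 667 nm with signal to noise over three replicate slides.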 Conditions: DKK1 binding, higher = more signal.
Assay [10] deals with Inhibin beta A chain (activin A). Nature of the assay: INHBA (activin A) binders on microarrays, primary screen, biochemical, small-molecule microarray, 635 nm fluorescence scan (AID 1107).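 Also: mouse activin A protein probed at 4.33 µg/mL on printed slides; score merges bound-protein fluorescence near 667 nm with spot signal-to-noise.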 The following applies: small-molecule microarray binding, higher = more signal.
Assay [11] relates to Human papillomavirus type 1a protein E7 (residues 44-93). Put plainly: HPV1a E7 fragment binders on microarrays, primary screen, biochemical, small-molecule microarray, residues 44-93, 635 nm fluorescence (AID 1108).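 Also: E7 fragment applied at 1 µg/mL in TBST for 1 h at 4 C; score combines spot fluorescence with its signal to noise ratio.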 Conditions: small-molecule microarray binding, fluorescence 635 nm; higher = more signal.
The nature of assay [12]: modulators of HCV replicon luciferase signal, primary screen, HCV replication inhibitor project, Huh7 cells, luciferase reporter (AID 1109).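 Also: huh7 hepatoma cells harbouring a luciferase neomycin HCV replicon reporter; luciferase luminescence as measure of HCV replicon replication; test concentration not given here.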 The following applies: 48 h, higher = more signal.
In assay [13] the target is Left-right determination factor 2 (Homo sapiens) (UniProt O00292). Put plainly: LEFTY2 binders on small-molecule microarrays, primary screen, biochemical, small-molecule microarray, 635 nm fluorescence scan (AID 1110). The following applies: LEFTY2 binding, higher = more signal.
Assay [14] addresses Calmodulin-1 (Homo sapiens) (UniProt P0DP23). Put plainly: CALM1 binders on microarrays, EGTA buffer, profiling panel, biochemical, small-molecule microarray, Cy5-labelled CALM1 (AID 1111).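 Also: labelled calmodulin applied in Tris saline Tween buffer holding calcium plus EGTA and DTT.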 The following applies: Cy5-CALM1 binding fluorescence, higher = more signal.
Assay [15] shares this target. Put plainly: calcium-bound CALM1 binders on microarrays, profiling panel, artefact control for SMM control-protein annotation, biochemical, small-molecule microarray, Cy5-labelled CALM1, plus calcium (AID 1112).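 Also: score merges spot fluorescence with signal to noise from triplicate slides.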 The following applies: Cy5-CALM1 binding fluorescence, higher = more signal.
A short description of assay [16]: small-molecule microarray binders of probe aWnt5a, primary screen, biochemical, biotinylated probe, 635/667 nm fluorescence (AID 1113).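 Also: score merges 667 nm fluorescence intensity with signal-to-noise per printed feature.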 Conditions: higher = more signal.
Assay [17] is described as follows: small-molecule microarray binders of probe aShh, primary screen, biochemical, biotinylated probe, 635/667 nm fluorescence (AID 1114).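 Also: probe is biotin-labelled aShh protein from a stem cell growth factor screen; measures binding of labelled protein to compounds printed on the slide; score merges feature fluorescence at 667 nm with signal-to-noise.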 Conditions: higher = more signal.
Assay [18] in a line: small-molecule microarray binders of probe aNog, primary screen, biochemical, biotinylated probe, 635/667 nm fluorescence (AID 1115).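 Also: probe is biotinylated aNog protein used at 0.15 µg/mL for 1 h at 4 C; z-score combines 667 nm fluorescence of each spot with its signal to noise.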 The following applies: higher = more signal.
The target in assay [19] is Torsin-1A-interacting protein 1 (Homo sapiens) (UniProt Q5JTV8). Put plainly: LAP1 binders from COS7 cell lysate, primary screen, small-molecule microarray, 635/667 nm fluorescence (AID 1116). Conditions: COS7-hLAP1 lysate binding, 635 nm fluorescence, higher = more signal.
The target of assay [20] is Alpha-bungarotoxin (Bungarus multicinctus) (UniProt P60615). Nature of the assay: alpha-bungarotoxin binders on microarray, profiling panel, artefact control for SMM control protein annotation, biochemical, small-molecule microarray, Alexa647 label, 635/667 nm fluorescence (AID 1117). Conditions: alpha-BTX-A647 binding fluorescence, higher = more signal.

Active and inactive are the calls of the source.

Chain of Fibroblast growth factor 10 (Homo sapiens) (O15520 whole entry, looked up): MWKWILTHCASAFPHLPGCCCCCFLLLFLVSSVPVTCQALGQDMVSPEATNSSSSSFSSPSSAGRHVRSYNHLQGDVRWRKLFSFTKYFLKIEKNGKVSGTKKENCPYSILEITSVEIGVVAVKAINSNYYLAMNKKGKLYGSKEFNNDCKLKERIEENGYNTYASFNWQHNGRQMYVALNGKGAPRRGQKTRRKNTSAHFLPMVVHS
Chain of Dickkopf-related protein 1 (Homo sapiens) (O94907 whole entry, looked up): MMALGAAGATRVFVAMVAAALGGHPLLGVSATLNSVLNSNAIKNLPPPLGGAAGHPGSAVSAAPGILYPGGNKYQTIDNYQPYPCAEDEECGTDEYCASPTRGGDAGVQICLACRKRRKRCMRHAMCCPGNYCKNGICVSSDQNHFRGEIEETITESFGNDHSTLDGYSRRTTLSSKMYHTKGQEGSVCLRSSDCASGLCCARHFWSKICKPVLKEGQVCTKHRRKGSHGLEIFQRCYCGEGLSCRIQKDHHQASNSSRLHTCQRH
Chain of Left-right determination factor 2 (Homo sapiens) (O00292 whole entry, looked up): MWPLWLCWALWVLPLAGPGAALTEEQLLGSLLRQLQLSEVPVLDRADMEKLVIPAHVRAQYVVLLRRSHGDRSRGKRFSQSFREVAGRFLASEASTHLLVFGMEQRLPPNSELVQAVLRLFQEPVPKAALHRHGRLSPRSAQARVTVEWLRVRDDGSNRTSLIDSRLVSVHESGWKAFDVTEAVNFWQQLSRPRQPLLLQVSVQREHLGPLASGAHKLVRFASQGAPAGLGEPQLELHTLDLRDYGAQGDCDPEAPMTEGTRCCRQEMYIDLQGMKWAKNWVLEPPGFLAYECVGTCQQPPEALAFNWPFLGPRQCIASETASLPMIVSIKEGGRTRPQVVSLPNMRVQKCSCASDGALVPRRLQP
Chain of Follistatin-related protein 3 (Homo sapiens) (O95633 whole entry, looked up): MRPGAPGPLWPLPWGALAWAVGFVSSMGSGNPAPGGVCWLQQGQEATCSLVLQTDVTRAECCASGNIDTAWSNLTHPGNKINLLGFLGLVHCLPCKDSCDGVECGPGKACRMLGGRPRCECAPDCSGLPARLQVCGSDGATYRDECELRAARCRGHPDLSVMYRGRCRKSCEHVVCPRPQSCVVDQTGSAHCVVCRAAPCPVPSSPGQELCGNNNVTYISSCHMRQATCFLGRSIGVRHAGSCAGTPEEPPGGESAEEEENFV
Chain of Alpha-bungarotoxin (Bungarus multicinctus) (P60615 whole entry, looked up): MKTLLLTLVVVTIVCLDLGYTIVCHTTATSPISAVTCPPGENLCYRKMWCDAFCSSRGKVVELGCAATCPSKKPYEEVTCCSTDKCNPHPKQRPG
Chain of Torsin-1A-interacting protein 1 (Homo sapiens) (Q5JTV8 whole entry, looked up): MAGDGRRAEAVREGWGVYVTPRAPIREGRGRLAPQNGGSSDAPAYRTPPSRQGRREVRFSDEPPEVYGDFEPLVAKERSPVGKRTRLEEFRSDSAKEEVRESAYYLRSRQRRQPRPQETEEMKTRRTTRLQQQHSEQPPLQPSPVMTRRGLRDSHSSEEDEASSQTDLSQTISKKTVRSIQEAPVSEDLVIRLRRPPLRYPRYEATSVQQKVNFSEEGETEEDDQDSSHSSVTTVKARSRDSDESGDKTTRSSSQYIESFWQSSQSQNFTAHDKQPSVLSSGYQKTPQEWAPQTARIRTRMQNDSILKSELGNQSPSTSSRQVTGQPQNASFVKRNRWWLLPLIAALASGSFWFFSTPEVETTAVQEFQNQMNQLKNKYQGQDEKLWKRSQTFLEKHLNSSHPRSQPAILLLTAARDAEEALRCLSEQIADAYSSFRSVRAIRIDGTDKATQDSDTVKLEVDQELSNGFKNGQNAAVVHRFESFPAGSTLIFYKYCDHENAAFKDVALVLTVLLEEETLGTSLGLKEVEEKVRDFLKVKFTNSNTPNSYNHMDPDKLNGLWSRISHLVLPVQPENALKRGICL
Chain of Epidermal growth factor receptor (Homo sapiens) (P00533 whole entry, looked up): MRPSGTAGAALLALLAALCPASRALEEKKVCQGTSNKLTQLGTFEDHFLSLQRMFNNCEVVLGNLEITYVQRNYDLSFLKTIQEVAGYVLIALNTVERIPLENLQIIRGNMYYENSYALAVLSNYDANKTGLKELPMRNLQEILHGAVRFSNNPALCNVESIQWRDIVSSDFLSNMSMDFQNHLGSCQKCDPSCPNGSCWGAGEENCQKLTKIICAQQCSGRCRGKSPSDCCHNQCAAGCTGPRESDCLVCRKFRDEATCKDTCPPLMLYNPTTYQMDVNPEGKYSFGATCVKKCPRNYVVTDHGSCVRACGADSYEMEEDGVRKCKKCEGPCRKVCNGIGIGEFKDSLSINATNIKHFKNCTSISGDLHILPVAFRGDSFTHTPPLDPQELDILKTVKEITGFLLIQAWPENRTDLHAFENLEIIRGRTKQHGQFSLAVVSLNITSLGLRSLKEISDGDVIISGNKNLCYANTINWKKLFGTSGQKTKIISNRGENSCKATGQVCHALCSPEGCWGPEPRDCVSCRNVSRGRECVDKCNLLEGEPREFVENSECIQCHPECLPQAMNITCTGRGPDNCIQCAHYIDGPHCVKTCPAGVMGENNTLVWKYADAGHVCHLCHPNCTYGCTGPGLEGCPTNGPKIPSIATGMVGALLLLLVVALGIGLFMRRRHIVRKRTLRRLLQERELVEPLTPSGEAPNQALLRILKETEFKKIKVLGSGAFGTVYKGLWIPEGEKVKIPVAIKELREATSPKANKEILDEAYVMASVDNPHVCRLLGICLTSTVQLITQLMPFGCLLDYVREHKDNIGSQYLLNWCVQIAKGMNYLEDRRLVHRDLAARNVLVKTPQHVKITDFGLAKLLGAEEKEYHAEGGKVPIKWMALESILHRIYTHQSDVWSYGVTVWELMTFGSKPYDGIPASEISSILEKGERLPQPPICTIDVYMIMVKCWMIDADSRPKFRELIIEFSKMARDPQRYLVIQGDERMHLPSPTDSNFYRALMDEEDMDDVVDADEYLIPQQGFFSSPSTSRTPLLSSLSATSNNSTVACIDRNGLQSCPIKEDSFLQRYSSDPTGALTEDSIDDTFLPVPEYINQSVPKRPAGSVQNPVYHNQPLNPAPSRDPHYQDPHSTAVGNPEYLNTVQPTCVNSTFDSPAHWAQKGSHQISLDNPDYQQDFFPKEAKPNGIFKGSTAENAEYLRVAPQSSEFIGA

`COCCCNC(=O)[C@@]1(Cc2ccccc2)N=C(c2ccc(OCCCO)cc2)O[C@H]1c1ccccc1N=[N+]=[N-]`: the composite z-score in assay [1] is 0.481; in assay [2], 1.22; in [3], 1.19; in assay [5], 1.2; in [6], 1.24; in assay [7], -0.176. The composite z-score in [8] was 0.176; in assay [9], 0.101; in assay [10], 1.31; in [11], 0.175; in assay [13], -0.151; in assay [14] it was 1.05. The composite z-score amounted to 0.945 in assay [15]; 0.115 in [16]; 1.02 in assay [17]; 0.805 in assay [18]; 0.948 in assay [19]; 1.35 in assay [20]. In addition, the results for the z-score in assay [4] and in [12] were -1.3 (inactive) and -2.59, respectively.

For the compound `COc1ccc([Si](C)(C)[C@@H]2[C@@H](CCn3cc(CCO)nn3)O[C@]3(C(=O)N(Cc4ccc(N5C(=O)c6cccc7cccc5c67)cc4)c4ccccc43)[C@H]2C)cc1`, the composite z-score in assay [1] amounted to 0.831; in [2], 0.134; in [3], 0.207; in assay [5], 0.266; in [6], 0.0923; in assay [7] it was 0.248. For the same compound, the composite z-score in assay [8] worked out at 0.334; in [9], 0.258; in assay [10], 0.581; in assay [11], 0.119; in assay [13], 0.316; in [14], 1.22. In addition, the composite z-score in assay [15] is 0.863; in [16], -0.0459; in [17], 0.112; in [18] it was -0.284; in [19] it was 0.758; in [20], 1.6. The results for the z-score in [4] and in assay [12] were -2.39 (inactive) and -5.16, respectively.

In the case of `C=CCNC(=O)[C@@H]1[C@H]2C(=O)O[C@H](c3ccccc3)[C@H](c3ccccc3)N2[C@H](c2ccc(O)cc2)[C@@]12C(=O)N(C(=O)OCCOC)c1ccc(C#Cc3ccc(OC)cc3)cc12`, the composite z-score in assay [1] was 1.12; in [2] it was 0.51; in [3] it was -0.382; in assay [5] it was 0.793; in assay [6], 1.3; in [7], 0.541. Further, the composite z-score in [8] was 0.62; in assay [9] it was 1.12; in assay [10], -0.071; in assay [11], 1.13; in assay [13], 0.638; in [14], 1.75. The composite z-score in [15] was 0.185; in assay [16] it was -0.0368; in [17], -0.0011; in [18] it was 0.315; in assay [19] it was 1.13; in assay [20], 0.579. Further, the values for the z-score in assay [4] and in assay [12] were -1.16 (inactive) and -1.77, respectively.

As for `COCCCNC(=O)[C@@]1(C)c2ccccc2C(=O)N(Cc2cc(F)cc(C(F)(F)F)c2)[C@H]1c1ccc(CO)cc1`, the composite z-score in [1] was 0.938; in assay [2] it was 0.612; in [3] it was 0.862; in assay [5], 0.22; in assay [6], -0.611; in [7], -1.79. Besides, the composite z-score in [8] is -1.69; in assay [9] it was -2.23; in [10], -0.39; in assay [11] it was -0.762; in assay [13] it was -1.88; in assay [14], -0.416. Moreover, the composite z-score in [15] is 0.49; in assay [16], -0.178; in assay [17], -0.0769; in [18], -0.144; in assay [19], 0.0999; in [20], -1.97. Also, the z-score is -0.112 (inactive) in assay [4] and 0.67 in [12].

On to `CC(C)C(=C=CC[C@@H](O)c1ccc(CO)o1)CCO`, for which the composite z-score in assay [1] was 1.78; in assay [2], -0.2; in [3] it was -0.479; in [5], 0.9; in [6], 0.367; in assay [7], -0.171. Further, the composite z-score in assay [8] was 0.197; in assay [9], 0.39; in [10] it was 1.08; in [11], 0.185; in assay [13], 0.0308; in [14], -0.108. Moreover, the composite z-score was -0.13 in assay [15]; -0.178 in assay [16]; -0.123 in [17]; 0.0954 in [18]; 0.42 in [19]; 0.205 in assay [20]. Also, the z-score in [4] was -0.493 (inactive); in [12] it was -0.744.

As to `O=C(O)[C@H]1C[C@H]2C(=O)NCC(=O)N2[C@H]1c1cccc(OCCO)c1`, the composite z-score amounted to 1.69 in [1]; 0.809 in assay [2]; 0.725 in [3]; 0.082 in assay [5]; 0.444 in [6]; 0.0343 in assay [7]. Also, the composite z-score in assay [8] is 0.778; in [9], 0.552; in assay [10] it was 1.5; in assay [11], 0.22; in assay [13], -0.166; in assay [14], 0.338. The composite z-score in assay [15] is 0.921; in assay [16], 0.291; in assay [17], 0.0118; in assay [18] it was 0.906; in assay [19], 1.51; in assay [20], 1.81. Moreover, the results for the z-score in assay [4] and in assay [12] were -0.387 (inactive) and 3.1, respectively.

These data come from PubChem BioAssay.
